Our source for the outcome and AC50 values is PubChem BioAssay (EPA / NIEHS).

Molecules are shown by their SMILES. Several values for one entry are separate records, joined by “and”; a condition that tells them apart may be missing. Identical values can stand only once. Records with an inconclusive call do not appear. Where a structure was tested more than once in an assay, its records may differ in their call. Activity calls are given as the source filed them. Rule for the calls, unless noted: active = hit-call score of the fitted dose curve at least 0.9, where 1 is the maximum; inactive = score below 0.9.

Test [1] can be described thus: UKN2_HCS_IMR90_cell_viability: Viability Assessment in the University of Konstanz (UKN) Leist Lab Neural Crest Cell Migration Assay in human induced IMR90 Pluripotent Stem Cells (UKN2) (AID 2284233).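 Note: viability of neural crest cells differentiated from IMR90 iPSC measured by calcein-AM fluorescence imaging; cells exposed to compound for 24 h after a 24 h migration phase.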 In a few lines: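 cMINC format, iPSC-derived neural crest (IMR90); 24 h migration (EGF/FGF, N2-S), then 24 h toxicant. Calcein-AM/H-33342 stain 30 min; fluorescence intensity by HCS; DMSO-normalised, bidirectional fitting.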

The nature of test [2]: CCTE_Mundy_HCI_Cortical_NOG_NeuronCount: CCTE's Neurite Outgrowth Assay in rat cortical cells for Neuron Count, Mundy Lab (AID 2284236; active = hit-call score of the fitted dose curve at least 0.9, where 1 is the maximum;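 note: neurons counted by imaging betaIII-tubulin and Hoechst stained cortical cells; cells exposed to compound for about 48 hours before fixation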). Summed up:
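Read-out: neuron number by high-content imaging of betaIII-tubulin (Alexa Fluor-488) and Hoechst-labelled rat primary cortical cells.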

Test [3] in a line: CCTE_Mundy_HCI_Cortical_NOG_BPCount: CCTE's Neurite Outgrowth Assay in rat cortical cells for Branch Point Count, Mundy Lab (AID 2284237).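 For AC50: branch points counted about two days after chemical exposure.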 Summed up: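 Measured 50.33 h after dosing, this morphology endpoint uses rat primary cortical cultures labelled for betaIII-tubulin. Branch points are quantified by high-content imaging, with DMSO as negative control and baseline.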
Test [4] can be described thus: CCTE_Mundy_HCI_hNP1_Casp3_7: CCTE's Caspase-Glo 3/7 Assay in human neuroprogenitor cells for Apoptosis, Mundy Lab (AID 2284240). Summed up:
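Neuroepithelial-lineage stem cells from WA09 embryonic cells were treated with chemicals after 40–44 h of culture. Twenty-four hours later, caspase-3/7 activation was detected luminescently after a 30 min room-temperature reagent step, with DMSO as baseline.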

The nature of test [5]: CCTE_Mundy_HCI_hNP1_CellTiter: CCTE's Cell Titer-Glo 2 Assay in human neuroprogenitor cells for Viability, Mundy Lab (AID 2284241; active = hit-call score of the fitted dose curve at least 0.9, where 1 is the maximum;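 for AC50: a hit is a drop in ATP luminescence versus DMSO meaning reduced viability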). In a few lines: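 Measures ATP content in human neural progenitors derived from WA09 embryonic cells. Read-out at 26.5 hours after dosing, with DMSO serving as the negative control and baseline.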
A general note: ATP-based viability assays read luminescence as a measure of living cells.

Test [6] is described as follows: CCTE_Mundy_HCI_Cortical_Synap_Neur_Matur_NeuronCount: CCTE's Synaptogenesis and Neurite Maturation Assay in rat cortical cells for Neuron Count, Mundy Lab (AID 2284242; active = hit-call score of the fitted dose curve at least 0.9, where 1 is the maximum;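 for AC50: hits reduce neuron count versus DMSO baseline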). In a few lines:
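Neuron counts come from automated high-content imaging of Hoechst nuclei and MAP2/synaptophysin immunostaining at DIV 12, with loss of signal judged against DMSO. Cultures of rat cortical cells had glial growth arrested by AraC at DIV 5; chemical exposure began DIV 7.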

The nature of test [7]: UKN4_HCS_LUHMES_cell_viability: Viability Assessment in the University of Konstanz (UKN) Leist Lab Neurite Outgrowth Assay in human LUHMES cells (UKN4) (AID 2284232). In a few lines:
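Viability was read by high-content imaging of calcein-AM/H-33342-stained cells after 24 h toxicant exposure, staining included. Cells: human LUHMES on day 2 of dopaminergic differentiation, dosed shortly after attachment; DMSO baseline, bidirectional curve fitting.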

Read-out in test [8]: Interleukin 6 (IL6), IL6 (gene 3569)
Put plainly: BSK_BT_xIL6: BioMAP Diversity Plus: BT Assay for Interleukin 6 (IL6) Biomarker Activity (AID 2284228). The following applies: primary human B cells with PBMC. Summed up:
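Secreted IL-6 in the primary human B cell plus PBMC system, measured by Luminex at 24 h post-chemical, DMSO as baseline. Alamar Blue viability: 75,000 cells/well, chemical 1 h before SEB/TSST-1 (20 ng/mL each), 90 h, then 6 h dye.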

Read-out in test [9]: Interleukin 17A (IL17A), IL17A (gene 3605)
The test is described as follows: BSK_BT_xIL17A: BioMAP Diversity Plus: BT Assay for Interleukin 17A (IL17A) Biomarker Activity (AID 2284229). The following applies: primary human B cells with PBMC. In a few lines:
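Luminex xMAP quantification of secreted IL-17A after 24 h chemical exposure of a primary human B cell/PBMC co-culture. Signal increases fitted relative to DMSO negative control.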

Read-out in test [10]: Tumor necrosis factor (Homo sapiens) (UniProt P01375)
The test is described as follows: BSK_BT_xTNFa: BioMAP Diversity Plus: BT Assay for Tumor necrosis factor alpha (TNF-alpha) Biomarker Activity (AID 2284230). The following applies: primary human B cells with PBMC. In a few lines: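 Endpoint derived in the positive direction versus DMSO vehicle. Cells: B cells together with PBMC, exposed 24 h before TNF-alpha in the medium was read on the Luminex xMAP platform.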

Read-out in test [11]: Vascular cell adhesion molecule 1 (VCAM1), VCAM1 (gene 7412)
Put plainly: BSK_MyoF_VCAM1: BioMAP Diversity Plus: MyoF Assay for Vascular cell adhesion molecule 1 (VCAM1) Biomarker Activity (AID 2284231). Particulars: primary human lung fibroblasts. In a few lines: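 ELISA readout of VCAM-1 on human lung fibroblast cultures 24 hours after dosing, analyzed for signal gain relative to DMSO. Overt cytotoxicity was checked by sulforhodamine B total-protein staining in parallel cultures.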

Read-out in test [12]: Collagen I, COL1A1 (gene 1277)
The test is described as follows: BSK_MyoF_CollagenI: BioMAP Diversity Plus: MyoF Assay for Collagen I Biomarker Activity (AID 2284238). Particulars: primary human lung fibroblasts. Summed up: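 Collagen I levels measured by ELISA on human lung fibroblast cultures 24 h post-dosing, with curve fitting in the positive direction relative to DMSO; SRB staining of parallel wells marked cytotoxicity.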

Read-out in test [13]: Collagen III, COL3A1 (gene 1281)
The test is described as follows: BSK_MyoF_CollagenIII: BioMAP Diversity Plus: MyoF Assay for Collagen III Biomarker Activity (AID 2284239). Particulars: primary human lung fibroblasts. In a few lines:
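Collagen III biomarker quantified by ELISA in human lung fibroblast cultures 24 h after dosing. Activity fitted in the positive direction against DMSO as baseline.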

Read-out in test [14]: Interleukin 17F (IL17F), IL17F (gene 112744)
The test is described as follows: BSK_BT_xIL17F: BioMAP Diversity Plus: BT Assay for Interleukin 17F (IL17F) Biomarker Activity (AID 2284243). Particulars: primary human B cells with PBMC. In a few lines: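 Human B cells co-cultured with PBMC; secreted IL-17F quantified by LumineX xMAP 24 hours after chemical dosing. Activity fitted in the positive direction against DMSO negative control as baseline.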

Read-out in test [15]: Actin alpha 1 (ACTA1), ACTA1 (gene 58)
Put plainly: BSK_MyoF_ACTA1: BioMAP Diversity Plus: MyoF Assay for Actin alpha 1 (ACTA1) Biomarker Activity (AID 2284244). The following applies: primary human lung fibroblasts. In a few lines: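 alpha-SMA levels read by ELISA against DMSO baseline, 24 h post-dose, in primary human lung fibroblasts. Parallel cultures stained with 0.1% SRB after 10% TCA fixation (560 nm) to flag overt cytotoxicity.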

Read-out in test [16]: Interleukin 2 (IL2), IL2 (gene 3558)
Put plainly: BSK_BT_xIL2: BioMAP Diversity Plus: BT Assay for Interleukin 2 (IL2) Biomarker Activity (AID 2284245). The following applies: primary human B cells with PBMC. Summed up:
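Secreted IL-2 was read by Luminex xMAP from B cells co-cultured with PBMC (human primary) 24 h post-dosing; activity was analysed as gain of signal relative to DMSO vehicle.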

Read-out in test [17]: Basic fibroblast growth factor (bFGF), FGF2 (gene 2247)
Put plainly: BSK_MyoF_bFGF: BioMAP Diversity Plus: MyoF Assay for Basic fibroblast growth factor (bFGF) Biomarker Activity (AID 2284246). The following applies: primary human lung fibroblasts. Summed up:
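bFGF was measured by ELISA in primary human lung fibroblasts 24 h after chemical addition. Signal was analysed as positive-direction change relative to DMSO baseline.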

Read-out in test [18]: Collagen IV, COL4A1 (gene 1282)
The test is described as follows: BSK_MyoF_CollagenIV: BioMAP Diversity Plus: MyoF Assay for Collagen IV Biomarker Activity (AID 2284247). Particulars: primary human lung fibroblasts. Summed up:
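Collagen IV quantified by ELISA in human lung fibroblast cultures 24 h after chemical treatment, with DMSO as baseline. Parallel SRB staining (0.1% SRB after TCA fixation, 560 nm) flags overt cytotoxicity.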

Chain of Tumor necrosis factor (Homo sapiens) (P01375 whole entry, looked up): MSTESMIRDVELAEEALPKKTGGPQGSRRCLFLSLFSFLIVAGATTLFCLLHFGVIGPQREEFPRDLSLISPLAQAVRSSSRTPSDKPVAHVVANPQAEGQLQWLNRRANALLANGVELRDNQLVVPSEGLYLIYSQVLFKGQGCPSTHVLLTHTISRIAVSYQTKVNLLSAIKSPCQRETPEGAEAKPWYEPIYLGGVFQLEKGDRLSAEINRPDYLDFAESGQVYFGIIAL

Turning to `CCOP(=O)(NC(C)C)Oc1ccc(SC)c(C)c1` (centres undefined), the result in [1], in [2], in test [3], in test [4] and in test [6] was inactive. Further, the half-maximal activity concentration (AC50) in [5] was 51 µM (active).
Take `CCOP(=S)(OCC)Oc1ccc2c(C)c(Cl)c(=O)oc2c1`: the molecule was called inactive in test [2] and in [6]. The AC50 in test [3] is 86.4 µM (active); in test [4], 73.8 µM (active); in [5], 38.6 µM (active).
As to `COP(=O)(OC)OC(Br)C(Cl)(Cl)Br` (centres undefined), the AC50 is 21.6 µM (active) in test [1]; 30.2 µM (active) and 29.5 µM (active) in test [2]; 30.4 µM (active) and 22.1 µM (active) in [3]; 11.9 µM (active) in test [4]; 17.8 µM (active) and 85 µM (active) in test [5]; 26.1 µM (active) in [6]. Moreover, the result in test [4] and in test [6] was inactive.
As to `CC(C)N(C(=O)SCC(Cl)=C(Cl)Cl)C(C)C`, the half-maximal activity concentration (AC50) in test [7] is 19.3 µM (active); in test [6], 24.6 µM (active). The call in test [2], in test [3], in test [4] and in [5] was inactive.
In the case of `CN1COCN(Cc2cnc(Cl)s2)C1=N[N+](=O)[O-]`, the molecule was classed as inactive in test [3], in test [4], in test [5] and in test [6].
For the molecule `CC(=NC#N)N(C)Cc1ccc(Cl)nc1`, the outcome in test [7], in test [1], in test [2], in test [3], in test [4] and in test [5] was inactive.
Regarding `CCOP(=S)(OCC)SCCSCC`, the molecule was classed as inactive in [3], in [4] and in test [6].
Consider `CN(C)[C@@H]1C(=O)C(C(N)=O)=C(O)[C@@]2(O)C(=O)C3=C(O)c4c(O)cccc4[C@@](C)(O)[C@H]3[C@H](O)[C@@H]12`, for which the outcome in test [8], in test [9], in [10], in test [11], in [3] and in test [12] was inactive. The result in test [13], in [5], in [14], in [15], in [16] and in test [17] was inactive. The result in [18] was inactive. Besides, the concentration at half-maximal activity (AC50) is 90 µM (active) in test [1], 76.9 µM (active) in [2], 25.2 µM (active) in test [4] and 86.1 µM (active) in test [6].
In the case of `CON=C(C(=O)OC)c1ccccc1CON=C(C)c1cccc(C(F)(F)F)c1`, the AC50 was 50 µM (active) in test [1]; 1.78 µM (active) in test [2]; 0.929 µM (active) in test [3]; 50 µM (active) in test [4]; 50 µM (active) in test [5]; 0.293 µM (active) in test [6].
For `CCCSP(=O)(OCC)Oc1ccc(Br)cc1Cl` (centres undefined), the call in [2], in test [3], in [4], in [5] and in [6] was inactive.
Turning to `CCOP(=S)(Oc1cnc(C(C)(C)C)nc1)OC(C)C` (centres undefined), the result in [1], in test [2], in test [3], in [4], in test [5] and in test [6] was inactive. In addition, the AC50 was 28 µM (active) in test [2], 22.8 µM (active) in test [3], 91.4 µM (active) in test [4] and 20.1 µM (active) in [6].
For the molecule `CCOP(=S)(OCC)OC(Cl)C(Cl)(Cl)Cl` (centres undefined), the call in test [1], in [4] and in test [6] was inactive. For the same molecule, the AC50 in test [2] was 50 µM (active) and 21.7 µM (active); in test [3], 50 µM (active) and 28.7 µM (active); in test [4], 50.5 µM (active); in test [5], 78.1 µM (active) and 88.7 µM (active); in test [6] it was 21.8 µM (active).

Broadly, the AC50 is the concentration giving half of the maximal activity seen.
